Experimental data reported in ChEMBL document CHEMBL2218924, “A broad activity screen in support of a chemogenomic map for kinase signalling research and drug discovery” (Biochem J, 2013).

Assays:
[1] = target: Tyrosine-protein kinase JAK2 (Homo sapiens) (UniProt O60674); conditions: at 1 µM
[2] = target: Tyrosine-protein kinase JAK2 (Homo sapiens) (UniProt O60674); conditions: at 10 µM
[3] = target: Mitogen-activated protein kinase 9 (Homo sapiens) (UniProt P45984); conditions: at 1 µM
[4] = target: Mitogen-activated protein kinase 9 (Homo sapiens) (UniProt P45984); conditions: at 10 µM
[5] = target: Mitogen-activated protein kinase 10 (Homo sapiens) (UniProt P53779); conditions: at 1 µM
Sequence of Mitogen-activated protein kinase 10 (Homo sapiens) (P53779 whole entry, the tested form may be a part): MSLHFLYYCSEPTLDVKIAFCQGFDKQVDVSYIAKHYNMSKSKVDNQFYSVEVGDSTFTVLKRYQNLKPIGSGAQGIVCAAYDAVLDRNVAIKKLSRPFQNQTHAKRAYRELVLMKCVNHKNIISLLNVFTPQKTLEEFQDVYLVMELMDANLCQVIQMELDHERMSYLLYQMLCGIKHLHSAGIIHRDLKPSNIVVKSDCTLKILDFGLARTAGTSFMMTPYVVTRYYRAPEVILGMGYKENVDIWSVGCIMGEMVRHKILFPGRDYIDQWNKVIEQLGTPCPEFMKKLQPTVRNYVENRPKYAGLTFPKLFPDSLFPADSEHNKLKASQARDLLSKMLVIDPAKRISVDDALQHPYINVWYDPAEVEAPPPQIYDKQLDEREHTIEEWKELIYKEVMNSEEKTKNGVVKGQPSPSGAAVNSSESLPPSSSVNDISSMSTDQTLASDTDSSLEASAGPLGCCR

[6] = target: Mitogen-activated protein kinase 10 (Homo sapiens) (UniProt P53779); conditions: at 10 µM
[7] = target: LIM domain kinase 1 (Homo sapiens) (UniProt P53667); conditions: at 1 µM
Sequence of LIM domain kinase 1 (Homo sapiens) (P53667 whole entry, looked up, the tested form may be a part): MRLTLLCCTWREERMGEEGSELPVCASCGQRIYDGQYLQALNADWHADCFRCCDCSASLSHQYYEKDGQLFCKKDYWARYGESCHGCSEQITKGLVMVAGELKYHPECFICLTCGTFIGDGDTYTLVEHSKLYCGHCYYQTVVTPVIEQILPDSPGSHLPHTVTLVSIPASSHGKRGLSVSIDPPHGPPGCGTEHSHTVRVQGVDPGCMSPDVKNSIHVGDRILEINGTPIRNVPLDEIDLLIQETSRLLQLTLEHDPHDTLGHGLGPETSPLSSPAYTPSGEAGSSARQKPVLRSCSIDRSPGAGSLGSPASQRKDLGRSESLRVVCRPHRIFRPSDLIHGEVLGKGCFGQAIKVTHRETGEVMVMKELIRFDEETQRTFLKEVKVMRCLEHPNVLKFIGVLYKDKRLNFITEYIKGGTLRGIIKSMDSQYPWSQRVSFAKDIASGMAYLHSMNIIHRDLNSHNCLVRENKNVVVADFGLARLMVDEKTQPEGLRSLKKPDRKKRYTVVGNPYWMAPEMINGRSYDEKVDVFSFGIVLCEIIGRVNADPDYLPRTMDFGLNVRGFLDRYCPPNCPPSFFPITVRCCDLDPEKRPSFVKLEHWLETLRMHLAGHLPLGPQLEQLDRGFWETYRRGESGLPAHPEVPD

[8] = target: LIM domain kinase 1 (Homo sapiens) (UniProt P53667); conditions: at 10 µM
[9] = target: T1, Serine/threonine-protein kinase STK11 (Homo sapiens) (UniProt Q15831); conditions: at 1 µM
T1 sequence (whole entry): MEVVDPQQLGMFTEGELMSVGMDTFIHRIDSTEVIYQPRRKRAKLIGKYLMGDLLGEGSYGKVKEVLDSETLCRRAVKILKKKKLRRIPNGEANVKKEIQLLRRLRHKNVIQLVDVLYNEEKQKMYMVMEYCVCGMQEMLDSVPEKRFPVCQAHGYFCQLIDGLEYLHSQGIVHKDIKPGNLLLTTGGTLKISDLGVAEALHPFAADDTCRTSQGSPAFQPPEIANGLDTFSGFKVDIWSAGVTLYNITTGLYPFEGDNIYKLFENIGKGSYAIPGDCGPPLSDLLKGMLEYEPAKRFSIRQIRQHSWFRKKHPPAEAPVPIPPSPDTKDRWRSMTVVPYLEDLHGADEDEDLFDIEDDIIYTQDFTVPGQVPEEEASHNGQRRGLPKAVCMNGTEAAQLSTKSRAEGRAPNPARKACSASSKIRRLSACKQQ

[10] = target: T1, Serine/threonine-protein kinase STK11 (Homo sapiens); conditions: at 10 µM
[11] = target: Serine/threonine-protein kinase 10 (Homo sapiens) (UniProt O94804); conditions: at 1 µM
Sequence of Serine/threonine-protein kinase 10 (Homo sapiens) (O94804 whole entry, looked up): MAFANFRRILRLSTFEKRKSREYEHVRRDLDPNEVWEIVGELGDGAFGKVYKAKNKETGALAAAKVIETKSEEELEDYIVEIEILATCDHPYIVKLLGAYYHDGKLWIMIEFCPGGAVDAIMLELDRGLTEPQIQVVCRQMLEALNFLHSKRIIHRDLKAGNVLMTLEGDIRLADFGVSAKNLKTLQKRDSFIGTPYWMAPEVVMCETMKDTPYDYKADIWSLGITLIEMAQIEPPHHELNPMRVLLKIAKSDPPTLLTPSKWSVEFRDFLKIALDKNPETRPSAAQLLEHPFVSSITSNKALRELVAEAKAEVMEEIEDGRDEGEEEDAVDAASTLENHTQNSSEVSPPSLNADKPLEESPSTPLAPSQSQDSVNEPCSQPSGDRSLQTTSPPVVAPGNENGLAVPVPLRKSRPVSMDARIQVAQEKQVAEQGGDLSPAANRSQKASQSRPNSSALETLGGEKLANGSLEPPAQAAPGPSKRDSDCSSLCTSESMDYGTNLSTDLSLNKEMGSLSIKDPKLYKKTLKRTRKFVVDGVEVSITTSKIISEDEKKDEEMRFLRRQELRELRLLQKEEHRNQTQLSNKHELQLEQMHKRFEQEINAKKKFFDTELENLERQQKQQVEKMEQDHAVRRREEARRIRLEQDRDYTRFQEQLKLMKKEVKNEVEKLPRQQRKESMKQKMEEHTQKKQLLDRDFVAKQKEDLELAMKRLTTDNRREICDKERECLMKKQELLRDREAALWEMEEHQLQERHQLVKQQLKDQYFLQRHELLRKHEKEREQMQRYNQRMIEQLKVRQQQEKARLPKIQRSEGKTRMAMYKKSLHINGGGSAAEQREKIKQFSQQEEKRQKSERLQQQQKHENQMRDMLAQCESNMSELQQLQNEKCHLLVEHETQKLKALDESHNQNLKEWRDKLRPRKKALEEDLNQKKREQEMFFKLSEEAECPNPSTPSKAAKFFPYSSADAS

[12] = target: Serine/threonine-protein kinase 10 (Homo sapiens) (UniProt O94804); conditions: at 10 µM
[13] = target: Tyrosine-protein kinase Lck (Homo sapiens) (UniProt P06239); conditions: at 1 µM
Sequence of Tyrosine-protein kinase Lck (Homo sapiens) (P06239 2-509 limits assumed): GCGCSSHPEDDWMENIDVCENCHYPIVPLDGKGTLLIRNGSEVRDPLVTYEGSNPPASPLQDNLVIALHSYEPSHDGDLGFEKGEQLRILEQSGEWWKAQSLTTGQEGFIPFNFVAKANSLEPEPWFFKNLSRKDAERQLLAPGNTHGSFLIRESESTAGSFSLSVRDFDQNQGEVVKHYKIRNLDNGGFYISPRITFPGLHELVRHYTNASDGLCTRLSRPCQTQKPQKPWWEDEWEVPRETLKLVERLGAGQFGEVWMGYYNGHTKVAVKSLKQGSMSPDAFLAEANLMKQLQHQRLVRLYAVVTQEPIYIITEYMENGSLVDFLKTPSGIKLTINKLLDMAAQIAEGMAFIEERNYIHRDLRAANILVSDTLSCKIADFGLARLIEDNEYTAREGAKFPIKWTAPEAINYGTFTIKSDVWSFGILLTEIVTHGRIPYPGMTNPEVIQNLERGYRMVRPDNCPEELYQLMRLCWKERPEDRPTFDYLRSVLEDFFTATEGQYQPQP

[14] = target: T2, Tyrosine-protein kinase JAK3 (Homo sapiens) (UniProt P52333); conditions: at 1 µM
T2 sequence (whole entry): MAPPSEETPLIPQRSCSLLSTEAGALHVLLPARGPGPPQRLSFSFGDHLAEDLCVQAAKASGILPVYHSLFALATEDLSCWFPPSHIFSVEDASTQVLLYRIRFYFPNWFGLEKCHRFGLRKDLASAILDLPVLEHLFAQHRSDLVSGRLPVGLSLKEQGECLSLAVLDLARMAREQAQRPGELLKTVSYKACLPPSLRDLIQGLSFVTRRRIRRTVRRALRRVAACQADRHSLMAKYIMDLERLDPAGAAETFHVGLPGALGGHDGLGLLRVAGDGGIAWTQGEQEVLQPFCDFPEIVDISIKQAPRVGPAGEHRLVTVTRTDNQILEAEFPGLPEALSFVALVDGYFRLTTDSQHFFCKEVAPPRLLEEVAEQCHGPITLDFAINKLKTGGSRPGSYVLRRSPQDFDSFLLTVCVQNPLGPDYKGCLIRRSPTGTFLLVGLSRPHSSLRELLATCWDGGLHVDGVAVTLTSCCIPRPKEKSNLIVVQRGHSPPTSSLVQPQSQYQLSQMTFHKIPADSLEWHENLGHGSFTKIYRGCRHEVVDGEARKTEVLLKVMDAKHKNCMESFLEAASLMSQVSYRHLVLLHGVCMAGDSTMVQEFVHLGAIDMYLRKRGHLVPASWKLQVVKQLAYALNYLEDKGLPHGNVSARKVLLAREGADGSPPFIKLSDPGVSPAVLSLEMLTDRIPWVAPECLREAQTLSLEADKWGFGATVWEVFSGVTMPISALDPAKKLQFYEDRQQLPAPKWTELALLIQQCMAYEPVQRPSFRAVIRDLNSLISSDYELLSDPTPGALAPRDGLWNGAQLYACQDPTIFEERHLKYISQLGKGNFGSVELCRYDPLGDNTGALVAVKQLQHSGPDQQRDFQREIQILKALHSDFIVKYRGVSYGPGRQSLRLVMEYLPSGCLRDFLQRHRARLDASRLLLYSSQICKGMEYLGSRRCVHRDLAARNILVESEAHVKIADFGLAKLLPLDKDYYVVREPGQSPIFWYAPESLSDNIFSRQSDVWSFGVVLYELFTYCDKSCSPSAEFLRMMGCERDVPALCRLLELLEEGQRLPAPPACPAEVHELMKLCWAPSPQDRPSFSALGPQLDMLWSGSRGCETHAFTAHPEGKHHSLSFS

[15] = target: T2, Tyrosine-protein kinase JAK3 (Homo sapiens); conditions: at 10 µM
[16] = target: Mitogen-activated protein kinase 8 (Homo sapiens) (UniProt P45983); conditions: at 1 µM
Sequence of Mitogen-activated protein kinase 8 (Homo sapiens) (P45983 whole entry): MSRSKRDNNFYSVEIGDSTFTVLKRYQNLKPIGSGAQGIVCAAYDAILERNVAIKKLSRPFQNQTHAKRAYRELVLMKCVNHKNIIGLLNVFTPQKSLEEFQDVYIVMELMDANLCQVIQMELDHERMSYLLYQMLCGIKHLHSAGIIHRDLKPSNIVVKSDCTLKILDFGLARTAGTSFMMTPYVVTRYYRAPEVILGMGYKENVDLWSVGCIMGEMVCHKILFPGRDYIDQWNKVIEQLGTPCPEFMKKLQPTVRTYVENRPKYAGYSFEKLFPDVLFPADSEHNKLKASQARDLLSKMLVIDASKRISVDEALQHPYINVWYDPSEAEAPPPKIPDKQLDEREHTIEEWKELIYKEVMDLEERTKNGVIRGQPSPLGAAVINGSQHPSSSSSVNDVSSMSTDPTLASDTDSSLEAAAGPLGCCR

[17] = target: Vascular endothelial growth factor receptor 2 (Homo sapiens) (UniProt P35968); conditions: at 1 µM
Sequence of Vascular endothelial growth factor receptor 2 (Homo sapiens) (P35968 whole entry): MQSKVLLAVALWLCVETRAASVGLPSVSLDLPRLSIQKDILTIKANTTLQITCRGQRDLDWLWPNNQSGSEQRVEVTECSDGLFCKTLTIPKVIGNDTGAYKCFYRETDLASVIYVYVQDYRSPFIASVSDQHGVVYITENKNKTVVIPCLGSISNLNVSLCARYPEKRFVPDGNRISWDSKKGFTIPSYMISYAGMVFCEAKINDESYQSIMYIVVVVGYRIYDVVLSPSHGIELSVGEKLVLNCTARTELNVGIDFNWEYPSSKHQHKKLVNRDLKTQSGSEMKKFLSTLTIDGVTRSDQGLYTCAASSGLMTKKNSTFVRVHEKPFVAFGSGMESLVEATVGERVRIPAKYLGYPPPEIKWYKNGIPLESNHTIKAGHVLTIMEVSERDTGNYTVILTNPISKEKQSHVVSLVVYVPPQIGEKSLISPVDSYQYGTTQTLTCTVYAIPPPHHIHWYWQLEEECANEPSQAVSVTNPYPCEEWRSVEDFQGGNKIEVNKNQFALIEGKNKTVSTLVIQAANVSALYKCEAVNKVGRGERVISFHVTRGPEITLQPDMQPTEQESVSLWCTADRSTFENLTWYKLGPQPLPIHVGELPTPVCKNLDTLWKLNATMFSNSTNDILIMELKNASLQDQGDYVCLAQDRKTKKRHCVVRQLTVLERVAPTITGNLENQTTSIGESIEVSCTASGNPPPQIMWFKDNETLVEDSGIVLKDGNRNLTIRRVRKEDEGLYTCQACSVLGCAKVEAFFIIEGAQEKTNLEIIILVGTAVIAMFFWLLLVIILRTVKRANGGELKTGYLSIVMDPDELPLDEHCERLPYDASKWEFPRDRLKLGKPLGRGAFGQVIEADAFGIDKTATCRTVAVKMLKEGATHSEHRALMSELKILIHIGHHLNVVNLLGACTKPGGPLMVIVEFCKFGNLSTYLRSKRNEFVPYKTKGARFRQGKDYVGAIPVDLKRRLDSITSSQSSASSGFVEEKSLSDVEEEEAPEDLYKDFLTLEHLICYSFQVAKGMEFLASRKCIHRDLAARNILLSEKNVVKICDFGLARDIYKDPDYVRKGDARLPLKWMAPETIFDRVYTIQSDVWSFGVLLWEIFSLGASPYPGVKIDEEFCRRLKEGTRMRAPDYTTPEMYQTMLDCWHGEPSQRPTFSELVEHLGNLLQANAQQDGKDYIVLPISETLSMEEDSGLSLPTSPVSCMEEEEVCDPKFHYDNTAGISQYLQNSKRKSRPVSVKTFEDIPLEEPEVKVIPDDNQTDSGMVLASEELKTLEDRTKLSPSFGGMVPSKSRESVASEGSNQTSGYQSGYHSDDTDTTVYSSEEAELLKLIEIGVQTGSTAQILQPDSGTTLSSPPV

[18] = target: Vascular endothelial growth factor receptor 2 (Homo sapiens) (UniProt P35968); conditions: at 10 µM
[19] = target: Mitogen-activated protein kinase 8 (Homo sapiens) (UniProt P45983); conditions: at 10 µM

Sequence of Mitogen-activated protein kinase 9 (Homo sapiens) (P45984 whole entry, looked up): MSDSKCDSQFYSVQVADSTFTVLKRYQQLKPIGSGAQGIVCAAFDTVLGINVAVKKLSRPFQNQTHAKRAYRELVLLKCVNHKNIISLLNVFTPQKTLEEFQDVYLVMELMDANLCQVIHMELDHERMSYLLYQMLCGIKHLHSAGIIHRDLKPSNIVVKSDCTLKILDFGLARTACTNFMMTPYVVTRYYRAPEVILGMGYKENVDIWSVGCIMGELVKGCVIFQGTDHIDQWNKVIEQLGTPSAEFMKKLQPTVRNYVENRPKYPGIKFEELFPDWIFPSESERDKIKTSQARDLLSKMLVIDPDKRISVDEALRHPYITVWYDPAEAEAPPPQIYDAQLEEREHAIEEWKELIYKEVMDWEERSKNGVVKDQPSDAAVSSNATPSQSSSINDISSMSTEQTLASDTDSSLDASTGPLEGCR

Nc1n[nH]c2nc3ccccc3nc12
residual activity [1]: 98% | residual activity [2]: 91% | residual activity [3]: 100% | residual activity [4]: 84% | residual activity [5]: 80% | residual activity [6]: 66% | residual activity [7]: 89% | residual activity [8]: 67% | residual activity [9]: 126% | residual activity [10]: 88% | residual activity [11]: 88% | residual activity [12]: 78%

COc1ccc(CNC(=O)Nc2ncc([N+](=O)[O-])s2)cc1
residual activity [5]: 65% | residual activity [6]: 57% | residual activity [13]: 80%

O=C(c1ccccc1)c1ccc(N2CCOCC2)cc1O
residual activity [1]: 92% | residual activity [2]: 99% | residual activity [14]: 91% | residual activity [15]: 82% | residual activity [16]: 116% | residual activity [5]: 83% | residual activity [6]: 53% | residual activity [17]: 99% | residual activity [18]: 96% | residual activity [8]: 80% | residual activity [11]: 91% | residual activity [12]: 91% | residual activity [13]: 137%

Fc1ccc(-c2nc3n(c2-c2ccncc2)CCS3)cc1
residual activity [1]: 99% | residual activity [2]: 100% | residual activity [19]: 81% | residual activity [3]: 73% | residual activity [4]: 20% | residual activity [5]: 14% | residual activity [6]: 7% | residual activity [12]: 99%

NC(=O)c1ccc(-c2nc(-c3ccc4c(c3)OCCO4)c(-c3ccccn3)[nH]2)cc1
residual activity [16]: 117% | residual activity [19]: 87% | residual activity [11]: 65% | residual activity [12]: 68%

CCOc1nc(NC(=O)Cc2cc(OC)ccc2OC)cc(N)c1C#N
residual activity [16]: -16% | residual activity [19]: -6% | residual activity [3]: -1% | residual activity [4]: -11% | residual activity [5]: -2% | residual activity [6]: -2%

O=c1cc(N2CCOCC2)oc2c(-c3ccccc3)cccc12
residual activity [19]: 79% | residual activity [5]: 70% | residual activity [7]: 101% | residual activity [8]: 80%

O=C(Nc1ccc(Cl)cc1)c1ccccc1NCc1ccncc1
residual activity [1]: 129% | residual activity [2]: 74% | residual activity [16]: 120% | residual activity [19]: 129% | residual activity [5]: 72% | residual activity [6]: 123% | residual activity [17]: 3% | residual activity [18]: 4% | residual activity [9]: 101% | residual activity [10]: 99% | residual activity [11]: 82% | residual activity [12]: 64%

O=C1Cc2c([nH]c3ccc([N+](=O)[O-])cc23)-c2ccccc2N1
residual activity [2]: 106% | residual activity [14]: 101% | residual activity [15]: 101% | residual activity [16]: 109% | residual activity [3]: 104% | residual activity [4]: 101% | residual activity [5]: 70% | residual activity [6]: 66% | residual activity [17]: 52% | residual activity [18]: 42% | residual activity [11]: 102% | residual activity [12]: 110% | residual activity [13]: 22%

NC(=O)c1cccc(-c2cc(Nc3ccc(OC(F)(F)F)cc3)ncn2)c1
residual activity [17]: 100% | residual activity [18]: 89% | residual activity [8]: 94% | residual activity [9]: 95% | residual activity [10]: 98% | residual activity [13]: 139%

CN([C@@H](Cc1ccc(OS(=O)(=O)c2cccc3cnccc23)cc1)C(=O)N1CCN(c2ccccc2)CC1)S(=O)(=O)c1cccc2cnccc12
residual activity [15]: 83% | residual activity [3]: 114% | residual activity [4]: 114% | residual activity [5]: 76% | residual activity [6]: 75% | residual activity [7]: 99% | residual activity [8]: 86% | residual activity [13]: 144%

O=C1C(Cl)=C(N2C(=O)CCC2=O)C(=O)c2ccccc21
residual activity [14]: 100% | residual activity [15]: 89% | residual activity [16]: 96% | residual activity [19]: 86% | residual activity [3]: 89% | residual activity [4]: 102% | residual activity [5]: 88% | residual activity [6]: 94% | residual activity [7]: 88% | residual activity [8]: 81% | residual activity [9]: 94% | residual activity [10]: 89% | residual activity [11]: 95% | residual activity [12]: 90% | residual activity [13]: 76%

N#Cc1c(NC(=O)c2cccc3ccccc23)sc2c1CCCC2
residual activity [2]: 92% | residual activity [3]: 58% | residual activity [4]: 74% | residual activity [5]: 8% | residual activity [6]: 0% | residual activity [18]: 96% | residual activity [7]: 92% | residual activity [8]: 82% | residual activity [9]: 86% | residual activity [10]: 93% | residual activity [11]: 90% | residual activity [12]: 92%

COc1cc2nccc(Oc3ccc(NC(=O)Nc4cc(C)on4)c(Cl)c3)c2cc1OC
residual activity [14]: 100% | residual activity [15]: 48% | residual activity [16]: 120% | residual activity [19]: 109% | residual activity [7]: 67% | residual activity [8]: 14% | residual activity [9]: 99% | residual activity [10]: 101% | residual activity [11]: 8% | residual activity [12]: 8% | residual activity [13]: 3%

CC(C)N(CCC(=O)c1ccc2ccccc2c1)Cc1ccccc1
residual activity [14]: 78% | residual activity [15]: 45% | residual activity [19]: 57% | residual activity [4]: 86% | residual activity [5]: 80% | residual activity [6]: 84% | residual activity [18]: 85% | residual activity [8]: 85%

O=C1Nc2ccccc2/C1=C\c1c(Cl)[nH]c2ccccc12
residual activity [15]: 85% | residual activity [4]: 76% | residual activity [5]: 83% | residual activity [6]: 47% | residual activity [18]: 30% | residual activity [8]: 71% | residual activity [11]: 84% | residual activity [12]: 36% | residual activity [13]: 83%

O=C1Cc2c([nH]c3ccc(Br)cc23)-c2ccccc2N1
residual activity [1]: 100% | residual activity [2]: 71% | residual activity [15]: 71% | residual activity [16]: 95% | residual activity [19]: 88% | residual activity [3]: 87% | residual activity [4]: 97% | residual activity [17]: 74% | residual activity [18]: 31% | residual activity [7]: 89% | residual activity [8]: 80% | residual activity [9]: 97% | residual activity [10]: 95% | residual activity [11]: 96% | residual activity [12]: 56%

O=C1NC(=O)C(c2cn(CCCn3ccnc3)c3ccccc23)=C1Nc1ccccc1
residual activity [1]: 103% | residual activity [2]: 39% | residual activity [14]: 15% | residual activity [15]: 2% | residual activity [16]: 109% | residual activity [19]: 79% | residual activity [3]: 110% | residual activity [4]: 80% | residual activity [6]: 68% | residual activity [17]: 73% | residual activity [18]: 22% | residual activity [8]: 41% | residual activity [9]: 100% | residual activity [10]: 103% | residual activity [11]: 21% | residual activity [12]: 6% | residual activity [13]: 130%

O=S(=O)(c1cccc2cnccc12)N1CCCNCC1
residual activity [9]: 100%

COc1ccc(-c2cnc3c(-c4ccsc4)cnn3c2)cc1
residual activity [15]: 92% | residual activity [3]: 100% | residual activity [4]: 100% | residual activity [5]: 88% | residual activity [17]: 88% | residual activity [18]: 68% | residual activity [13]: 139%

O=C1NC(=O)C(c2c[nH]c3ccccc23)=C1c1c[nH]c2ccccc12
residual activity [2]: 33% | residual activity [14]: 43% | residual activity [15]: 6% | residual activity [19]: 35% | residual activity [5]: 56% | residual activity [6]: -3% | residual activity [17]: 16% | residual activity [18]: 2% | residual activity [8]: 50% | residual activity [9]: 100% | residual activity [10]: 97% | residual activity [11]: 39% | residual activity [12]: 15% | residual activity [13]: 78%
